# In PMC4336329 (PLoS ONE, 2015):
# Among all 310,000 compounds or so, about 14,000 (4.5%) showed an effect of 50% or more. Effects have a minus sign here. The entries come from a sample that favours strong results as a whole.
# Molecular target: human ether-à-go-go-related gene (hERG) potassium channel (human, UniProt Q12809)
# Test: primary screen, population patch clamp on CHO cells stably expressing hERG; higher = less effect of the substance
# 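Note: peak tail current of the secondary pulse compared with the same well before compound.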
# human ether-à-go-go-related gene (hERG) potassium channel, sequence (Q12809 whole entry, looked up): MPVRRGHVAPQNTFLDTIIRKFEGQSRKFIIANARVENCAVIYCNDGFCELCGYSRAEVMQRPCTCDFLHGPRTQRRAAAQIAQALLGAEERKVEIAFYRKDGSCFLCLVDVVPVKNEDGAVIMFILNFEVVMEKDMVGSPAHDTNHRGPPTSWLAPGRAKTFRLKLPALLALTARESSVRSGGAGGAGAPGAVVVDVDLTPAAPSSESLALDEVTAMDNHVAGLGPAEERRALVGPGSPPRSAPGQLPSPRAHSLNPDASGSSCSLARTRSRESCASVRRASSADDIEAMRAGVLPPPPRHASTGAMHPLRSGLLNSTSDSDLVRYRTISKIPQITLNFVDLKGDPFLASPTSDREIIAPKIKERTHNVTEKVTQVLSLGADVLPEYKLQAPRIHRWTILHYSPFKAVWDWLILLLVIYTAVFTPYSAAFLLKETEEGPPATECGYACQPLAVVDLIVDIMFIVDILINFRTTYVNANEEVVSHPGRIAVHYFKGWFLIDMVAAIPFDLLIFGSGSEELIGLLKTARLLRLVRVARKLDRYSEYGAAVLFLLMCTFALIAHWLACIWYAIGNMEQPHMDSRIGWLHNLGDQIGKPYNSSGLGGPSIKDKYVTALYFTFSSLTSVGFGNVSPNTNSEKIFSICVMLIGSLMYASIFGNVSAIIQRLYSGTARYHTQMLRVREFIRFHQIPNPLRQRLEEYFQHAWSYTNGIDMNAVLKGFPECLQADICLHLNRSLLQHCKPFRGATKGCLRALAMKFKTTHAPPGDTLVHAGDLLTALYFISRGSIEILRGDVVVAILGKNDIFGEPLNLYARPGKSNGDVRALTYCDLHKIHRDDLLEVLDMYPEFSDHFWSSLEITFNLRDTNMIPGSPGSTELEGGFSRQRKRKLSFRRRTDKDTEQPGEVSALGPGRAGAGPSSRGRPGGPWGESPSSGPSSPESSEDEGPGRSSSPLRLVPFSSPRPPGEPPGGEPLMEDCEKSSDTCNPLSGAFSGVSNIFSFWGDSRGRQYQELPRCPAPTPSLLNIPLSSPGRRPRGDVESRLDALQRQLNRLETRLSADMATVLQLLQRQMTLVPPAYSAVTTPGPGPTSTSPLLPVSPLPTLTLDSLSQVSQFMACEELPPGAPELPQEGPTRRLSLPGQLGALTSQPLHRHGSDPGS
row,SMILES,"hERG current change (%, negative = inhibition) at 10uM [%]"
1,CCN(CC)S(=O)(=O)c1cc(NC(=O)[C@@H](NC(N)=O)C(C)C)ccc1C,15.5
2,Cc1ccccc1CN1CCN(CC(=O)NCc2ccccc2)CC1,-22.8
3,O=C(NNC(=O)c1ccccn1)c1cccc([N+](=O)[O-])c1,8.7
4,CCCCN(C)C(=S)Nc1ccc(Oc2ccccc2)cc1,-2.38
5,O=C(O)c1ccc(S(=O)(=O)N2CCCc3ccccc32)cc1,19.7
6,O=C(NCCN1CCN(c2ccccc2)CC1)c1cccn2c(=O)c3ccccc3nc12,-63
7,CCOCCCNc1ncnc2c1nc1n2CCCC1,17.2
8,CCC(C)C1Nc2ccc(C(=O)NCCc3ccc(OC)c(OC)c3)cc2NC1=O (centres unmarked),20.4
9,OC(COCc1ccco1)CN1CCN(C(c2ccccc2)c2ccccc2)CC1 (centres unmarked),-73.4
10,CCC(C(=O)Nc1cc(C)cc(C)n1)c1ccccc1 (centres unmarked),-23.6
11,COc1ccc(-c2c[n+](CC(=O)c3ccccc3)c3n2CCCCC3)cc1.[Br-],11.7
12,OC(COc1ccccc1)CN1CCN(c2ncccn2)CC1 (centres unmarked),-22.9
13,O=S(=O)(c1ccc(Cl)cc1)N1CCN(C2CCCCCC2)CC1,-17.3
14,Cc1cc(C)n(CC(=O)N2CCCC(N3CCN(c4ccccc4C)CC3)C2)n1 (centres unmarked),-14
15,Cl.c1ccc(N2CCCCC2)c(NC2=NCCC2)c1,-15.5
16,COc1ccccc1N1CCN(CCC(=O)Nc2cccc(Cl)c2)CC1.Cl,-62.8
17,COc1ccc(N2CCN(CC(=O)Nc3ccc(C)cc3)CC2)cc1,-18.7
18,N#C/C(=C/c1ccc(Sc2nc3ccccc3[nH]2)o1)c1ccccc1F,-7.86
19,CN1CCN(c2ccc(-c3cccc(NC(=O)COc4ccccc4)c3)nn2)CC1,-35.9
20,N#Cc1cc2[nH]c3ccccc3c2[n+](-c2ccc([N+](=O)[O-])cc2)c1N.[Cl-],-65.1

row,SMILES,"hERG current change (%, negative = inhibition) at 10uM [%]"
1,O=C(NCCc1c[nH]c2ccccc12)/C(=C/c1cccnc1)NC(=O)c1cccs1,-19.1
2,CNC(=O)N(O)C1N(/N=C/c2ccc(SC)cc2)C(=S)SC1(C)C (centres unmarked),26.3
3,COc1cc(CC(=O)N/N=C/c2ccccc2)c([N+](=O)[O-])cc1OC,0.219
4,c1ccc(NC2=NCCN2CCCC2CCCC2)cc1,-53.4
5,CC1CCCCN1CCNC(=O)CN1C(=O)CSc2ccc(S(=O)(=O)N3CCCCC3)cc21 (centres unmarked),-17.6
6,COCCCn1c(=NC(=O)c2ccccc2)c(C#N)cc2c(=O)n3cccc(C)c3nc21,-71.5
7,CC1CCCCN1C(=O)/C(=C\c1ccccc1)c1ccccc1 (centres unmarked),-17.4
8,O=C(COc1cccc2c1CCN(Cc1ccccc1)C2=O)N1CCCCC1,-15
9,CC(=O)Nc1sc2c(c1CN1CCN(C)CC1)CCCC2,-1.92
10,CC(CN1CCCCC1)NC(=O)c1cc(-c2ccccn2)nc2ccc(Cl)cc12 (centres unmarked),-21.8
11,CC1CSc2nnc(CCc3ccccc3)n21 (centres unmarked),8.26
12,Nn1cnc2cc3ccccc3cc2c1=O,8.16
13,CCC(CC)CN1C(N(C)C)=NC[C@@H]1CC(C)C,-4.65
14,COc1ccc(CCNC(=O)NC2CCCCC2)cc1OC,8.03
15,Cc1ccc(C)c(S(=O)(=O)N2CCN(CC(=O)NC(=O)NCc3ccco3)CC2)c1,-24.5
16,COc1ccc(C)cc1NC(=O)c1cc(S(=O)(=O)N2CCCCC2)ccc1N1CCOCC1,-39.2
17,O=C(Nc1ccc(O)c(C(=O)O)c1)c1ccc2c(c1)C(=O)N(CC1CCCO1)C2=O (centres unmarked),6.21
18,COc1c(Cl)cc(Cl)cc1C(=O)Nc1ccc(CN2CCCCC2)cc1,-65.1
19,CCC(N=c1cc(-c2ccc(OC)c(OC)c2)oc2ccc(C)cc12)C(=O)O (centres unmarked),-20.7
20,Cc1oc(CC(C)C)cc1C(=O)NCCCC(=O)O,13.6

row,SMILES,"hERG current change (%, negative = inhibition) at 10uM [%]"
1,O=C(NO)c1ccccc1C(F)(F)F,15.4
2,C=CCn1c(=O)c2ccccc2n2c(SCc3c(C(=O)OCC)oc4ccccc34)nnc12,-56.1
3,CS(=O)(=O)c1ccc(NC(=O)c2cccc(-n3cnnn3)c2)cc1,12.1
4,Cc1cc(C)nc(/N=C(\N)Nc2ccc(OCCC(C)C)cc2)n1,-71.8
5,O=C(c1ccco1)N1CCN(S(=O)(=O)c2cc(Cl)ccc2Cl)CC1,-21.5
6,O=C(O)CCCNC(=O)/C(=C\c1ccccc1F)NC(=O)c1ccccc1,13.4
7,Br.CCCCCN1C2=NCCN2c2ccccc21,-71.4
8,COCCNc1c2c(nc3c(-c4ccccc4)c(C)nn13)CCC2,2.2
9,CC(C)c1ccc(C2N3CC4([N+](=O)[O-])CN2CC([N+](=O)[O-])(C3)C4(C)C)cc1 (centres unmarked),28.4
10,CC1CC(C)CN(S(=O)(=O)c2ccc3oc(=O)ccc3c2)C1 (centres unmarked),-59.5
11,CCOc1ncccc1C(=O)N1CCN(C(c2ccccc2)c2ccccc2)CC1,5.75
12,COC(=O)c1ccsc1NC(=O)CN1CCN(c2ncccn2)CC1,-1.35
13,CCc1nn(CCCC(=O)N2CCc3ccccc3C2)c(=O)c2cc3occc3n12,-29
14,COc1ccc(C(=O)Nc2ccc(N3CCN(Cc4ccccc4)CC3)cc2)cc1,-4.78
15,O=C(Nc1cccc(S(=O)(=O)N2CCCC2)c1)c1cccc(S(=O)(=O)N2CCOCC2)c1,-15.5
16,CCOC(=O)C1CSC(CC(=O)Nc2ccc(OC(F)(F)F)cc2)C(=O)N1 (centres unmarked),-56.3
17,CN(CCOc1ccccc1)C(=O)C1CCN(C(=O)c2ccc(Cl)cc2)CC1,-47.9
18,COc1cccc(-n2c(COc3ccccc3C)nnc2SCC(=O)O)c1,1.56
19,CCn1c2ccccc2c2cc(/C=N/O)ccc21,40.6
